# Results taken from PubChem BioAssay AID504332 (National Center for Advancing Translational Sciences (NCATS), 2011).
# The whole screen tested about 350,000 compounds, of which about 31,000 (8.9%) were called active. Not shown: some 15% with an inconclusive outcome. What follows is part of a selection rich in actives, with near analogues and random picks from the rest. A number with no mark means an inactive call. Calls follow the shape of the dose curve; as a rule, active = well fitted inhibition curve with a large enough effect; inconclusive = small, poorly fitted or top-dose-only effect; inactive = no such curve, though single readings can be large or run the other way.
# Molecular target: Histone-lysine N-methyltransferase EHMT2 (Homo sapiens) (UniProt Q96KQ7)
# Experiment: qHTS Assay for Inhibitors of Histone Lysine Methyltransferase G9a; also: nearly all actives have a fitted effect of over 75% in size
# Details: G9a H3K9 monomethylation, AlphaScreen, 2 h; series mostly up to 59 µM; activity, negative = inhibition: at the top concentration
# In short: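 Step 1: enzyme (final 20 nM) with compound, 15 min RT. Step 2: substrate peptide 500 nM and SAM 20 uM, 2 h RT. Step 3: anti-H3K9me1 antibody and AlphaScreen beads, 10 min, then plate read.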
# % is scaled to controls: 0 for no effect and ±100 for the full control effect; potency is read from the fitted curve at half-maximal effect.
# Chain of Histone-lysine N-methyltransferase EHMT2 (Homo sapiens) (Q96KQ7 913-1193 limits assumed): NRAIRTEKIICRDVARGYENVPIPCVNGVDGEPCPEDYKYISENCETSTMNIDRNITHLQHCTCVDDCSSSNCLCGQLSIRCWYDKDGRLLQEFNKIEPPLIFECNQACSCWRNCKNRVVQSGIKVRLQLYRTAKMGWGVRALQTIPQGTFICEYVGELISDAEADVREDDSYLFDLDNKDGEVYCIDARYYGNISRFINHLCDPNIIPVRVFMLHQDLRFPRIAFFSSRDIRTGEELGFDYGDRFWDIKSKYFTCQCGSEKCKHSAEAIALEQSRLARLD
SMILES,"activity, negative = inhibition",Potency
CCOc1cc2[nH]c(=O)n(Cc3ccc(C(=O)NCCN(CC)CC)cc3)c(=O)c2cc1OCC,-1.55%,
Cc1cc(C)cc(NC(=O)C(c2ccccc2)N2CCN(CC(=O)N3CCCC3)CC2)c1 (centres undefined),,50.1 µM (active)
O=C(Nc1ccc2nc(SCC(=O)N3CCCc4ccccc43)sc2c1)c1ccc(F)cc1,-31.9%,
COc1cccc(OCCCN2CCCCCC2)c1,,11.2 µM (active)
O=C(c1cccnc1NCc1ccccc1)N1CCOCC1,-30.2%,
CSc1ccc(Cl)c(C(=O)OCC(=O)N2CCNC2=O)c1,11.9% [at 12.7 µM],
COc1ccc(CNC(=O)COc2ccccc2C(=O)c2cnn(-c3ccccc3)c2)cc1OC,13.3% [at 12.7 µM],
COc1ccccc1NC(=O)C1=C(C)Nc2nc(SCC(=O)c3ccc(C)cc3)nn2C1c1ccccc1C (centres undefined),-0.656%,
CN(C(=O)COC(=O)c1nc(Cl)ccc1Cl)C1CCS(=O)(=O)C1 (centres undefined),11.5% [at 102 µM],
COc1cc(C2NC(=O)NC(c3ccccc3)=C2C(C)=O)c(Br)cc1OCC(N)=O (centres undefined),13.9%,
Cc1cccc(C)c1N1CCN(S(=O)(=O)N2CCOCC2)CC1,,39.8 µM (active)
COc1cc(OC)cc(C(=O)Nc2nnc(SCC(=O)NCC3CCCO3)s2)c1 (centres undefined),3.54%,
C=CS(=O)c1sc(Cl)c(N2CCOCC2)c1[N+](=O)[O-] (centres undefined),,1.58 µM (active)
Cc1ccc(OC(=O)CCC(=O)Nc2ccc(Br)cc2)cc1,4.61%,
Cc1oc(-c2ccccc2F)nc1CS(=O)CC(=O)NCCN1CCCCC1C (centres undefined),-25.9% [at 102 µM],
Cc1ccc(C)c(NC(=O)COC(=O)CSc2ccccc2)c1,0.0476% [at 12.7 µM],
Cc1ccc(C)c(N2CCN(C(=O)Cn3ncc4c(=O)oc5ccc(C)cc5c43)CC2)c1,-1.95%,
Cc1ccc(-n2c(SCC(=O)N/N=C/C=C/c3ccccc3[N+](=O)[O-])nc3ccccc3c2=O)cc1,-9.25%,
Cc1sc2nc(SCCO)n(-c3ccccc3)c(=O)c2c1C,-15.9% [at 102 µM],
CCCC1OC23CCCCC2C(C#N)(C#N)C1(C#N)C(=N)O3 (centres undefined),,17.8 µM (active)
O=C(COC(=O)c1cc2c(s1)CCCC2)NCc1ccccc1Cl,7.22% [at 102 µM],
CCn1c(=N)n(CC(=O)c2cccc(OC)c2)c2ccccc21,,44.7 µM (active)

SMILES,"activity, negative = inhibition",Potency
O=C(O)c1cccc2c1C(=O)N(C1CCCC1)C2,-7.12% [at 102 µM],
CCCCOC(=O)CSc1ncnc2sc3c(c12)CCC(C)C3 (centres undefined),76.4%,
Cc1c(NC(=S)Nc2ccccc2)c(=O)n(-c2ccccc2)n1C,0.236%,
Cc1cc(C)nc(NC(=O)C(C)N2C(=O)c3ccccc3C2=O)n1 (centres undefined),-3.61% [at 102 µM],
Cc1ccc(S(=O)(=O)N(C)C)cc1NC(=O)C(C)OC(=O)c1ccc2ccccc2n1 (centres undefined),10.5% [at 2.33 µM],
O=C(CN1C(=O)C2C3C=CC(C3)C2C1=O)Nc1nc(-c2ccccn2)cs1 (centres undefined),,39.8 µM (active)
COCCCNC(=S)N(CCN(C)C)Cc1cc2cc3c(cc2[nH]c1=O)OCCO3,,35.5 µM (active)
Cc1ccccc1NC(=O)Cn1cc(C(=O)c2cccs2)c2ccccc21,-6.24%,
COc1cc(OC)nc(NC(=O)CCl)n1,-4.48%,
CC1(C)O[C@H]2CC(=O)OCC23[C@H]2CC[C@@]4(C)[C@H](c5ccoc5)OC(=O)[C@H]5O[C@]54[C@]2(C)C(=O)C[C@@H]13 (some centres undefined),12.6% [at 12.7 µM],
CCOc1cc(C(=O)NCCc2csc3nc(-c4ccc(C)cc4)nn23)cc(OCC)c1OCC,-2.16%,
Cc1ccc(S(=O)(=O)n2cccc2CO)cc1,0.915% [at 2.33 µM],
CCN(C(=O)c1sc2cc(OC)ccc2c1Cl)c1ccccc1,52.3%,
O=C(NCCc1csc(-c2ccc(C(F)(F)F)cc2)n1)C(=O)Nc1ccc(F)c(Cl)c1,12.8%,
CCOc1ccccc1NC(=O)CN1CCCN(Cc2cccc(Cl)c2)S1(=O)=O,5.41%,
CCCNC(=O)CSc1nc(Cc2ccccc2)nc2ccccc12,13.1% [at 102 µM],
Cc1ccc2nc(-c3ccc(NC(=O)CN(C)S(=O)(=O)c4ccccc4)cc3)sc2c1,2.87% [at 102 µM],
COc1cccc(Nc2nc3ccccc3c3nncn23)c1,3.66%,
C=CCNc1nnc(C)c2ccccc12,-0.456% [at 102 µM],
O=C(CSc1ncnc2sccc12)N1CCN(C(=O)c2cccs2)CC1,14% [at 12.7 µM],
CCOc1ccc2[nH]c(=O)c(C(c3nnnn3CCOC)N3CCOCC3)cc2c1 (centres undefined),8.47% [at 2.33 µM],
Cc1nc2ccn(Cc3cccs3)c(=O)c2cc1C(=O)NCc1ccc(Cl)cc1,7.77%,

SMILES,"activity, negative = inhibition",Potency
CCN(CC)C(CNC(=O)CSc1nnnn1-c1cccc(F)c1)c1ccco1 (centres undefined),5.11% [at 12.7 µM],
CCC(c1nnnn1C1CCCC1)N1CCN(C(=O)c2ccco2)CC1 (centres undefined),,17.8 µM (active)
COc1ccccc1-c1nc(SC)n[nH]1,-11.3% [at 102 µM],
Cc1cccc(OCCCC(=O)Nc2sc3c(c2C(N)=O)CCC(C)C3)c1 (centres undefined),-6.2%,
CC(=O)NC12CC3CC(C1)CC(C(=O)N1CCN(S(=O)(=O)c4cccs4)CC1)(C3)C2,5.2% [at 12.7 µM],
Cc1cc(F)ccc1S(=O)(=O)Nc1ccc(C(=O)N(C)Cc2ccco2)cc1,23.8% [at 2.33 µM],
CCOc1ccc(NS(=O)(=O)c2ccc(OCC(=O)NCCCOC)cc2)cc1,1.35% [at 12.7 µM],
CSc1ccc(CCNC(=O)c2ccc3c(c2)nc2n3CCOC2)cc1,-0.567%,
COC(=O)c1ccc2c(c1)N(CC(=O)Nc1ccc(C)c(C)c1)C(=O)c1ccccc1S2,-3.69%,
Cc1ccc(OCC(=O)NC(C)c2ccccc2)cc1C (centres undefined),15.5% [at 102 µM],
N#Cc1nc(Cc2cccc3ccccc23)oc1NCc1ccc2c(c1)OCO2,,10 µM (active)
CCc1nn(CCCC(=O)Nc2ccc(C)cc2C)c(=O)c2cc3occc3n12,0.152%,
COc1cc(C(=S)NCc2ccccc2)cc(Br)c1O,,2.51 µM (active)
COc1ccc(C(C[N+](=O)[O-])n2nc(C)cc2C)cc1 (centres undefined),,6.31 µM (active)
CC1CCCCC12NC(=O)N(CC(=O)Nc1ccc(S(=O)(=O)Nc3ncccn3)cc1)C2=O (centres undefined),-10.5% [at 12.7 µM],
COc1ccc(OCCn2cc(C(=O)C3CCCCC3)c3ccccc32)cc1,29.3%,
Cc1csc(NC(=O)NC2(C(F)(F)F)Oc3ccccc3O2)n1,,2 µM (active)
O=C(C1CC1)N1CCc2cc(Br)cc(S(=O)(=O)N3CCN(c4ccccc4F)CC3)c21,-8.58%,
CCOC(=O)c1sc2nc(SC)nc(-c3ccccc3)c2c1N,22.6% [at 12.7 µM],
NC(=O)CC[C@@H]1NC(=O)[C@H](CO)NC(=O)c2cc([N+](=O)[O-])cc(I)c2NCC[C@@H](C(N)=O)NC1=O,,10 µM (active)
